# Source: PubChem BioAssay (NCATS)
# Results filed as inconclusive are left out. A call without a number means that no potency is given here. The source made the active and inactive calls. The call rests on the fitted dose curve; in most records, active means well fitted curve in the direction sought with a large enough effect; inconclusive means small, poorly fitted or top-dose-only effect, or another doubt; inactive means no such curve, though single readings can be large; an effect the other way counts as inactive or inconclusive.
# Key:
# [1] = qHTS of pediatric cancer cell lines to identify multiple opportunities for drug repurposing: Primary screen for MG 63 (6-TG R) cells (AID 1347105); settings: MG 63 (6-TG R) viability, CellTiter-Glo, 48 h; series mostly up to 46 µM; further: nearly all actives have a fitted effect of over 50% in size; further: potency means the concentration at half of the fitted maximal effect
# How it was run: (§1)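 Luminescence from CellTiter-Glo served as readout of metabolically active cells after 48 h compound exposure. Titrations: MIPE 11-point, from 0.78 nM; NPC 8-point, from 0.59 nM (final). Concentration-response curves came straight from the primary screen.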
# [2] = qHTS of pediatric cancer cell lines to identify multiple opportunities for drug repurposing: Primary screen for control Hh wild type fibroblast cells (AID 1347106); settings: Hh wild-type fibroblast viability, CellTiter-Glo luminescence, 48 h; series mostly up to 46 µM;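 further: a drop in luminescence marks cytotoxicity and a rise apparent proliferation; nearly all actives have a fitted effect of over 55% in size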
# How it was run: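 Cells (500-1,000/well) in growth media were settled 5 h at 37 degrees C, then given compounds for 48 h. Viability was read as CellTiter-Glo luminescence. Primary runs used MIPE at 11 points (0.78 nM-46 µM) and NPC at 8 points (0.59 nM-46 µM); follow-ups used 11 points.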
# [3] = qHTS of pediatric cancer cell lines to identify multiple opportunities for drug repurposing: Primary screen for Rh41 cells (AID 1347108); settings: Rh41 rhabdomyosarcoma viability, CellTiter-Glo luminescence, 48 h; series mostly up to 46 µM; further: nearly all actives have a fitted effect of over 70% in size; further: potency means the concentration at half of the fitted maximal effect
# How it was run: as §1
# [4] = qHTS of pediatric cancer cell lines to identify multiple opportunities for drug repurposing: Primary screen for Rh30 cells (AID 1347107); settings: Rh30 rhabdomyosarcoma viability, CellTiter-Glo luminescence, 48 h; series mostly up to 46 µM; further: nearly all actives have a fitted effect of over 75% in size; further: potency means the concentration at half of the fitted maximal effect
# How it was run: (§2)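 Cells (500-1,000/well) rested 5 h, then received compounds for 48 h; metabolically active cells were measured by CellTiter-Glo luminescence. Final concentrations spanned up to 46 µM (MIPE, 11-point) or 0.59 nM-46 µM (NPC, 8-point) in primary screens, 11-point in follow-ups.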
# [5] = qHTS of pediatric cancer cell lines to identify multiple opportunities for drug repurposing: Confirmatory screen for A673 cells (AID 1347110); settings: A673 Ewing sarcoma cell viability; series mostly up to 45.9 µM;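 further: cells exposed to compound for 48 h before the viability read; nearly all actives have a fitted effect of over 65% in size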; further: potency means the concentration at half of the fitted maximal effect
# How it was run: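 A673 cells seeded at 500-1,000 cells/well, rested 5 h, then dosed; primary MIPE 11-point (0.78 nM to 46 µM), NPC (0.59 nM to 46 µM); confirmatory 11-point. CellTiter-Glo luminescence after 48 h.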
# [6] = qHTS of pediatric cancer cell lines to identify multiple opportunities for drug repurposing: Confirmatory screen for BT-12 cells (AID 1347112); settings: BT-12 rhabdoid tumor cells, viability; series mostly up to 45.9 µM; further: nearly all actives have a fitted effect of over 55% in size; further: potency means the concentration at half of the fitted maximal effect
# How it was run: as §2
# [7] = qHTS of pediatric cancer cell lines to identify multiple opportunities for drug repurposing: Confirmatory screen for LAN-5 cells (AID 1347113); settings: LAN-5 neuroblastoma cell viability; series mostly up to 45.9 µM; further: nearly all actives have a fitted effect of over 65% in size; further: potency means the concentration at half of the fitted maximal effect
# How it was run: as §2
# [8] = qHTS of pediatric cancer cell lines to identify multiple opportunities for drug repurposing: Confirmatory screen for NB-EBc1 cells (AID 1347115); settings: NB-EBc1 neuroblastoma cells, viability (cytotoxicity); series mostly up to 45.9 µM;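 further: cells exposed to compound for 48 h before the viability read; nearly all actives have a fitted effect of over 45% in size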; further: potency means the concentration at half of the fitted maximal effect
# How it was run: as §2
# [9] = qHTS of pediatric cancer cell lines to identify multiple opportunities for drug repurposing: Confirmatory screen for SJ-GBM2 cells (AID 1347116); settings: SJ-GBM2 glioblastoma cells, viability; series mostly up to 45.9 µM; further: nearly all actives have a fitted effect of over 60% in size; further: potency means the concentration at half of the fitted maximal effect
# How it was run: (§3)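 Viability measured as metabolically active cells via CellTiter-Glo luminescence following 48 hours of compound exposure, 11-point dilutions in confirmatory testing. 500-1,000 cells/well plated 5 hours before dosing; controls were DMSO and 2.3 µM bortezomib.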
# [10] = qHTS of pediatric cancer cell lines to identify multiple opportunities for drug repurposing: Confirmatory screen for DAOY cells (AID 1347114); settings: DAOY medulloblastoma cells viability, cytotoxicity qHTS; series mostly up to 45.9 µM; further: nearly all actives have a fitted effect of over 65% in size; further: potency means the concentration at half of the fitted maximal effect
# How it was run: as §3
structure (smiles),measurement,setting,value
COCC1(CO)C(=O)C2CCN1CC2 (configuration not stated),Potency,[1],18700 nM (active)
same,Potency,[2],inactive
same,Potency,[3],20900 nM (active)
CC(=O)[O][Hg][c]1ccccc1,Potency,[1],2660 nM (active)
same,Potency,[4],2660 nM (active)
same,Potency,[3],1060 nM (active)
same,Potency,[5],1040 nM (active)
same,Potency,[6],4650 nM (active)
same,Potency,[7],3290 nM (active)
same,Potency,[8],5850 nM (active)
same,Potency,[9],1170 nM (active)
CS(=O)(=O)c1ccc(C(=O)C2C(=O)CCCC2=O)c([N+](=O)[O-])c1,Potency,[1],inactive
same,Potency,[2],inactive
same,Potency,[4],inactive
same,Potency,[5],inactive
same,Potency,[6],inactive
same,Potency,[7],inactive
same,Potency,[10],inactive
same,Potency,[8],inactive
same,Potency,[9],inactive
O=C1C(I)=CC(=C(c2cc(I)c(O)c(I)c2)c2ccccc2C(=O)O)C=C1I,Potency,[1],inactive
same,Potency,[2],inactive
same,Potency,[4],inactive
same,Potency,[5],3690 nM (active)
same,Potency,[6],inactive
same,Potency,[8],inactive
CCNC(=O)CC1N=C(c2ccc(Cl)cc2)c2cc(OC)ccc2-n2c(C)nnc21 (configuration not stated),Potency,[2],inactive
CC1(N2CCC(n3c([C@@H]4CCCNC4)nc4ccccc43)CC2)CCCCCCC1,Potency,[1],inactive
same,Potency,[4],inactive
same,Potency,[3],inactive
CCCN(CCC)c1c([N+](=O)[O-])cc(S(N)(=O)=O)cc1[N+](=O)[O-],Potency,[1],48600 nM (active)
same,Potency,[2],inactive
same,Potency,[3],38600 nM (active)
Cc1c(N)nc([C@H](CC(N)=O)NC[C@@H](N)C(N)=O)nc1C(=O)N[C@H](C(=O)N[C@@H](C)[C@H](O)[C@@H](C)C(=O)N[C@@H](C(=O)NCCc1nc(-c2nc(C(=O)NCCC[S+](C)C)cs2)cs1)[C@@H](C)O)C(O[C@H]1O[C@H](CO)[C@H](O)[C@@H](O)[C@@H]1O[C@H]1O[C@H](CO)[C@@H](O)[C@H](OC(N)=O)[C@H]1O)c1cnc[nH]1 (some centres not stated),Potency,[1],590 nM (active)
same,Potency,[4],inactive
same,Potency,[3],inactive
same,Potency,[5],9270 nM (active)
same,Potency,[7],inactive
same,Potency,[9],inactive
Cc1ccccc1-n1c(Cn2cnc3c(N)ncnc32)nc2cccc(C)c2c1=O,Potency,[1],148 nM (active)
same,Potency,[3],590 nM (active)
same,Potency,[5],inactive
same,Potency,[6],inactive
same,Potency,[8],inactive
same,Potency,[9],inactive
c1ccc(CCCN2CCN(CCOC(c3ccccc3)c3ccccc3)CC2)cc1,Potency,[2],inactive
COC[C@H]1OC(=O)c2coc3c2[C@@]1(C)C1=C(C3=O)[C@@H]2CC[C@H](O)[C@@]2(C)C[C@@H]1OC(C)=O,Potency,[1],1870 nM (active)
same,Potency,[2],inactive
same,Potency,[3],11800 nM (active)
COc1ccc(C(c2ccc(OC)cc2)C(Cl)(Cl)Cl)cc1,Potency,[2],inactive
COc1ccc2c(c1)CN(C)CC2c1ccc(Cl)c(Cl)c1 (configuration not stated),Potency,[1],inactive
same,Potency,[2],inactive
same,Potency,[4],inactive
same,Potency,[3],inactive
same,Potency,[6],inactive
same,Potency,[9],1470 nM (active)
COc1cc([C@@H]2c3cc4c(cc3[C@@H](O)C3COC(=O)C32)OCO4)cc(OC)c1O (some centres not stated),Potency,[1],inactive
same,Potency,[4],inactive
same,Potency,[5],522 nM (active)
same,Potency,[10],185 nM (active)
same,Potency,[8],3690 nM (active)
same,Potency,[9],inactive
